Hit rate of the full screen: of about 69,000 compounds, about 8,600 (12%) showed an effect of 50% or more. This is one part of a sample in which strong results are shown more often than they occur.

The experiment concerns Plasmodium berghei. Nature of the experiment: Screen against P. berghei liver stage (PbLuc), transformed with Luciferase, at 10uM. The conditions noted are these: tested at 10 uM. Type of experiment: functional, HepG2.
As for `Cc1nc(N2CCCN(C(=O)c3ccsc3)CC2)c2cnn(C)c2n1`, the INHIBITION is on record as 14.4%.
Under `Cc1ccc(C(=O)N2CC[C@@H]3[C@H]2CCC(=O)N3c2ccccc2)o1` stands 31.8%.
Then `O=C1OC2(CCN(C(=O)C3NCCc4[nH]cnc43)CC2)c2ccccc21` (configuration not stated), with 23.5%.
Under `COc1cc(F)c(NC(=O)N(C)CCNC(=O)N(C)C)cc1F` stands 36.3%.
Regarding `Cc1cnn(CC2CCCN2Cc2cc(C)no2)c1` (configuration not stated), the INHIBITION is listed as 22.265%.
Then `CN(C)C(=O)[C@H]1CO[C@H]2CCN(c3ncc(F)cn3)C[C@H]2C1`, with 34.2%.
With `Cc1cn[nH]c1C1COCCN1C(=O)c1ccc2c(c1)CCCC2` (configuration not stated), the INHIBITION is -6.88%.
Under `CN(Cc1cccnc1N)Cc1cccc2ncccc12` stands 83%.
Under `CN(C)CC(=O)Nc1ccc(C(=O)N(C)CCc2cn[nH]c2)cc1` stands 38.2%; under `Cc1nc(CCNC(=O)Nc2cc(C(F)(F)F)c[nH]c2=O)cs1`, 19.7%.
Then `CN1CC(=O)N(c2ccccc2)CC12CCN(CCO)C2` (configuration not stated), with 41.3%; and `Cc1cc(C(=O)N2CCC3(CCN3Cc3ccc(F)cc3)C2)no1` (configuration not stated), with -6.05%; and `CC(C)CCc1nc(CNCC2CCCN2c2cccnn2)cs1` (configuration not stated), with 61.3%.
As for `Cc1cccc(CC2CCCN(C(=O)C3CCOCC3)C2)n1` (configuration not stated), the INHIBITION was 30.4%.
Then `CCN(Cc1ccoc1)c1ncc(S(N)(=O)=O)s1`, with 20.8%; and `CC(C)C(C(=O)N1CCCN(Cc2nccn2C)CC1)N1CCCC1` (configuration not stated), with 11.6%; and `CCOC(=O)NCCC(O)c1ccoc1` (configuration not stated), with 52.1%.
Under `COc1ccc(C2CCCN2c2ccnc(C)c2Cl)c(OC)c1` (configuration not stated) stands 82.2%; under `CCc1nc2n(n1)CC(NCC(=O)Nc1cc(C(C)(C)C)no1)CC2` (configuration not stated), -13.5%.
Under `CCCc1cc(=O)[nH]c(SCc2ccccn2)n1` stands 3.93%; under `O=C(O)c1cc(N2C[C@H](NC(=O)C3CCOCC3)[C@@H](C3CC3)C2)ccn1`, 3.68%; under `COc1ccc(CN2CCC(C(N)=O)CC2)cc1SC(F)(F)F`, 52.2%.
Turning to `CCOC(=O)[C@@H]1[C@@H](c2ccccc2)CN2CCNC[C@H]12`, the INHIBITION is reported as 50.2%.
For the compound `Cn1cc(C(=O)N2CCC(c3ncc[nH]3)CC2)cn1`, the INHIBITION is given as 14%.
On to `CC(=O)N1CCCC(c2ccnc(Nc3cnccn3)n2)C1` (configuration not stated), for which the INHIBITION was found to be 42.6%.
Then `Cc1cc(CN(C)C(=O)CC(C)C)no1`, with -7.93%; and `Cc1nccn1-c1ccc(=O)n(CCNC(=O)c2cccs2)n1`, with 18.7%.
Under `Cc1cnn(CCNCC(O)c2ccc(F)c(F)c2)c1` (configuration not stated) stands 7.21%; under `CN(C)C(=O)CCCS(=O)(=O)Cc1cc(Cl)c2c(c1)OCCO2`, 31.9%.
Under `CN(C)CC(=O)N1CCCC1c1cncc(Oc2ccc(F)cc2)n1` (configuration not stated) stands 53%.
On to `Cc1nc(-c2ccc(S(=O)(=O)N3CCC4(CC3)OCCO4)cc2)co1`, for which the INHIBITION is reported as 48.4%.
Then `Cn1cnc2c1CCN(Cc1csc(C3CCCCC3)n1)C2`, with 33.3%; and `Cc1nc(C)n(CC2CCCCN2CC(=O)Nc2cc(C)on2)n1` (configuration not stated), with 15.5%; and `[O-][S+](Cc1c(F)cccc1Cl)Cc1nnnn1C1CC1` (configuration not stated), with 19.8%.
Then `Cc1cccc(N2CC3(CCN(S(=O)(=O)C4CC4)C3)C2)n1`, with 34.6%.
Take `c1coc(CN2CCc3nnc(COc4cncnc4)n3CC2)c1`: the INHIBITION is given as 10.6%.
With `O=C(NC1CC2(CCN(CCO)CC2)c2ccccc21)c1ccsc1` (configuration not stated), the INHIBITION is 27.5%.
Take `CCCc1cc(C(=O)N[C@@H](CO)[C@@H](O)c2ccccc2)n(C)n1`: the INHIBITION is recorded as 20.3%.
Then `COC(=O)CNC(=O)CCc1cc(Br)cs1`, with 7.19%; and `Cc1ccc(-c2nc(CNCC3CN(C)CCO3)co2)c(C)c1` (configuration not stated), with 7.12%; and `CNC(=O)c1nc2c(s1)CCN(C(=O)c1cccc(OC)c1)CC2`, with -78%.
Regarding `O=C1C[C@H]2[C@@H](CCN2C(=O)Cc2ccsc2)N1Cc1cccnc1`, the INHIBITION was 62.9%.
Take `Cc1ccc(CN2CCCC23CCN(S(=O)(=O)c2ccccc2)C3)o1` (configuration not stated): the INHIBITION is on record as 34.7%.
Under `Cc1nc(C2CCCN2CC(=O)NCCc2ccc(Cl)cc2)no1` (configuration not stated) stands 44.1%; under `CCN1CCC(CC(=O)NCCc2nc(N)cc(O)n2)CC1`, 0.348%.
With `COCCC(=O)N1CCC2(CC1)CC(c1ccccc1)CN(C1CC1)C2` (configuration not stated), the INHIBITION amounted to 14%.
Then `Cc1nc(CNC2CCCN(c3cccnn3)C2)no1` (configuration not stated), with 26.5%.
Turning to `CN1CCN(c2ccc(F)cc2C(N)=O)CC1`, the INHIBITION amounted to 58.7%.
As to `Cc1cnn(CC2CCCCN2C(=O)CCCc2nc(C)no2)c1` (configuration not stated), the INHIBITION is on record as 11.3%.
Take `Cc1nc(NC(=O)OC(C)(C)C)sc1C#N`: the INHIBITION was determined as 53.4%.
Then `CN(C)CCN1CCOCC2(CCCN(C(=O)c3ccoc3)C2)C1` (configuration not stated), with 30.3%; and `CN(Cc1ccc(O)cc1)C(=O)NCc1nnc2n1CCCCC2`, with -9.76%; and `COCCN1CC(=O)c2sc(NC(C)C)nc2C1`, with 39.7%.
Then `Cc1cc(C)n(NC(=O)c2ccccc2C)c(=O)c1`, with -46.4%.
As to `Cc1nc(CN(C)C2CCN(CCc3cnn(C)c3)C2)no1` (configuration not stated), the INHIBITION is listed as 11.2%.
`CC1c2ncc(CN3CCN(C)CC3)n2CCN1Cc1cnn(C)c1` (configuration not stated): the INHIBITION is reported as 33.2%.
Under `Cc1ccc2cc(C(=O)N3CCC(O)(C(F)(F)F)CC3)ccc2n1` stands 51.7%; under `Cn1cc(CN2CC[C@H]3C[C@H](c4nc(C5CC5)cs4)O[C@@H]3C2)cn1`, 41.8%.
`CN(C)c1ncc(NS(=O)(=O)c2ccc(OC(F)(F)F)cc2)cn1`: the INHIBITION is given as 51.6%.
Under `CC(C)CN1CC(O)CN(S(=O)(=O)c2ccc(F)cc2)CC1=O` (configuration not stated) stands 34.3%; under `CN1CC2(CCN(C(=O)c3cn4cccnc4n3)CC2)CC1=O`, -28.9%.
Then `O=C(Cc1ccc2c(c1)OCO2)N1CCCN(c2ccccc2)CC1`, with 11.8%.
Then `Cc1ccc(OCCN(C)Cc2nc3c(cnn3C)c(=O)[nH]2)cc1`, with 23.7%; and `Cc1nn(C)c(C)c1C1CCCN1C(=O)c1ccc2c(c1)OCCO2` (configuration not stated), with -45.9%.
On to `COCCCN1CCN([C@@H]2c3ccccc3C3(CCNCC3)[C@H]2O)CC1`, for which the INHIBITION turned out to be 58.1%.
Under `COc1ccc([C@@H]2NC(=O)N[C@H]3OCCC[C@H]32)cc1` stands 42.1%; under `O=C1[C@@H]2CC[C@@H](CN(S(=O)(=O)c3ccccc3)C2)N1Cc1cscn1`, 25.1%; under `CCN1CC(CN(C)Cc2nc(-c3ccc(F)cc3)oc2C)CC1=O` (configuration not stated), 34.2%.
Then `O=C(NCC1CC1)C1CN(c2ncccn2)Cc2ccnn2C1` (configuration not stated), with 31.2%; and `COc1cccc(OCc2cc(C(=O)NC[C@H]3CCCN3)n[nH]2)c1`, with 25.4%.
As to `COCCCC(=O)NC1(c2cccc(Br)c2)CC1`, the INHIBITION is recorded as 32.5%.
As to `COc1ccc(C2CC(=O)NCc3nc(N(C)C)sc32)c(O)c1` (configuration not stated), the INHIBITION is 36.6%.

The values are drawn from ChEMBL document CHEMBL4513216, “Probing the Open Global Health Chemical Diversity Library for Multistage-Active Starting Points for Next-Generation Antimalarials” (ACS Infect Dis, 2020).
